In the library only some 3.9% were active in any assay of this set; here they are far more common.
sPLA2-III inh: Blocks human group III sPLA2 activity. 370,000 compounds, 0.56% hits. QFRET BODIPY PC-A2 liposome hydrolysis, fluorescence. inhibition, % at 12.2 µM. Q9NZ20. AID 743126;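 active = inhibition above mean plus 3 SD of compounds lying within the high and low control bounds, cut at about 19% in these data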;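 also: 0% = median of test compound wells and 100% = no enzyme DMSO wells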
AHR act: activators of human aryl hydrocarbon receptor; P35869; AHR-responsive luciferase reporter cells, luminescence; activation, % at 5 µM; 320,000 compounds, 2.5% hits; AID 2796; in the data active = activation above about 47%;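 also: 0% = vehicle wells and 100% = reference agonist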
Target sequence (P35869 whole entry, looked up): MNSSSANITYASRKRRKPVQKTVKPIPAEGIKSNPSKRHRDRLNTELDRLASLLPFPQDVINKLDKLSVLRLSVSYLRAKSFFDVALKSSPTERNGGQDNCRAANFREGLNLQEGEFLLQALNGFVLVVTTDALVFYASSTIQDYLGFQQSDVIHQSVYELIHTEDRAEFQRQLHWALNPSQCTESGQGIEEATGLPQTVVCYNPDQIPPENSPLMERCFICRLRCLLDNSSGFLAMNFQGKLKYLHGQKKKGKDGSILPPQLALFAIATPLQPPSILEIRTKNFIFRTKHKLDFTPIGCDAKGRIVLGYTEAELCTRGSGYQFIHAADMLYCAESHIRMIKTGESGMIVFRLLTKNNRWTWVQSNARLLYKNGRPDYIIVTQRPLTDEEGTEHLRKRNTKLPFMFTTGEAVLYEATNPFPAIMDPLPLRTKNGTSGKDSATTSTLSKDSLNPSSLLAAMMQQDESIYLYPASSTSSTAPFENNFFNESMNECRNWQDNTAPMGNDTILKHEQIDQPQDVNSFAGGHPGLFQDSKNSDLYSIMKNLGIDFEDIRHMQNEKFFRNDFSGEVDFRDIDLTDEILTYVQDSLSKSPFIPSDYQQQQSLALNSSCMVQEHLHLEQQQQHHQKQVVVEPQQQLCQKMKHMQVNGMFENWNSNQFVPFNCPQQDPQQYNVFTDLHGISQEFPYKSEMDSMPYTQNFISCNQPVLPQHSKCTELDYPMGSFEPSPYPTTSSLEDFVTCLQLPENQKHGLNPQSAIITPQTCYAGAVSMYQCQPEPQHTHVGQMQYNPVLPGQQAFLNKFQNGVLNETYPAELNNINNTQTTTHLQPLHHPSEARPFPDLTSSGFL
HIF act: HIF pathway transcriptional activation | AID 1910 | U2OS HRE-luciferase reporter, luminescence; normalized: DMSO 0%, desferrioxamine 100% | 300,000 compounds, 0.32% hits | activation, % at 7.5 µM (by protocol);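 active = mean activation of at least 10% of the iron chelator positive control signal, with at least half of replicates also reaching 10%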
Yeast superoxide: lowers age-related superoxide in aged yeast cells | S. cerevisiae aged cells, superoxide DHE fluorescence; active compounds read low | superoxide response (% of plate mean), % at 10 µM | 330,000 compounds, 0.18% hits;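 active = superoxide response under a set limit, about three screen SD below normal, cut at about 65% in these data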;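 also: yeast aged for seven days with compound at 30 °C before DHE staining; 100% = average MFI of all compound-treated wells on the plate with controls excluded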
PLC-beta3 inh: inhibitors of human phospholipase C beta3 | Q01970 | Purified PLC-beta3, fluorogenic substrate, fluorescence | inhibition, % at 12.2 µM | 370,000 compounds, 0.18% hits;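 also: 0% = median of compound wells on plate and 100% = full blocker control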
PLC-gamma1 inh: PLC-gamma1 (human) inhibition, primary screen; P19174; 370,000 compounds, 0.84% hits; inhibition, % at 12.2 µM; purified PLC-gamma1, fluorogenic substrate, fluorescence; AID 720700; in the data active = inhibition above about 9.5%
PLCg1 ctr: inhibits human PLC-gamma1 in PLC-beta3 counter-screen. inhibition, % at 12.3 µM. purified PLC-gamma1, fluorogenic substrate, fluorescence. shares compounds with PLC-gamma1 inh. 3,300 compounds, 3.1% hits; in the data active = inhibition above about 9.5%
PLCb3 confirm: human PLC-beta3 inhibition, confirmation. purified PLC-beta3, fluorogenic substrate fluorescence. 3,300 compounds, 1% hits. inhibition, % at 12.3 µM. shares compounds with PLC-gamma1 inh. AID 743261
* hit, by the source's call; · = not tested or not shown. Rule as the data show it, unless noted: active = inhibition above about 11%; inactive = the rest.

SMILES	sPLA2-III inh	AHR act	HIF act	Yeast superoxide	PLC-beta3 inh	PLC-gamma1 inh	PLCg1 ctr	PLCb3 confirm
CC1CCC(NC(=O)CCN2C(=O)C3CC=CCC3C2=O)CC1 (stereo not given)	0	0	·	116	0	12*	-2	1
Cc1ccc(S(=O)(=O)N2CCC(=O)N(C(COCc3cccc(C)c3)C(C)C)CC2)cc1 (stereo not given)	-8	-4	-1	105	2	11*	2	2
CCOC(=O)C1=CCN(S(=O)(=O)c2ccc(Cl)cc2)C1c1cccc(F)c1 (stereo not given)	-8	·	·	·	1	-1	·	·
NC(=O)CC(NC(=O)c1cccc(Br)c1)c1ccc(N2CCC(N3CCCC3)CC2)c([N+](=O)[O-])c1 (stereo not given)	6	1	1	98	-1	-6	·	·
Nc1nc(Cl)nc2c1ncn2[C@@H]1O[C@H](CO)[C@@H](O)[C@@H]1F	4	·	·	·	2	-1	·	·
COc1ccc(OCCCC(=O)Nc2ccc(N3CCOCC3)cc2)cc1	1	4	0	97	0	0	·	·
O=C(CN1CCN(C(=O)c2ccccc2)CC1)Nc1ccc(Br)cn1	8	3	0	102	3	12*	-2	-3
CCCc1cc2nnc(SCC(=O)N(C)C3CCCCC3)n2c(N)n1	-2	1	0	102	-2	-5	·	·
CN1CCN(S(=O)(=O)c2cccc(C(=O)Oc3ccc(Br)cc3F)c2)CC1	6	1	0	99	0	11*	-4	-1
CCCCn1c(O)c(N=Nc2ccccn2)c2ccccc21	0	39	-1	95	-9	-10	·	·
Cn1ncc(C(=O)Nc2ccc(Cl)cc2)c1C(F)(F)F	9	6	0	110	-4	1	·	·
CCCCC(=O)NS(=O)(=O)c1ccc(N=NN(CC)CC)cc1	-1	1	0	95	-4	1	·	·
O=C(c1nnsc1S(=O)(=O)c1ccc(Cl)cc1)N1CCOCC1	-1	·	-2	·	7	18*	9	0
O=C(O)/C=C/C(=O)NCc1ccccc1	5	-1	-5	105	6	10*	-6	-3
O=C1[C@H](Oc2ccccc2)[C@@H](c2ccccc2)N1c1ccncc1	-8	·	·	98	1	0	·	·
CC1CCCN(S(=O)(=O)c2ccc(C(=O)Nc3nnc(C4=COCCO4)o3)cc2)C1 (stereo not given)	-13	-1	0	99	-2	-1	·	·
CC(C)CCN(C)C1CCN(C(=O)NCc2ccccc2)CC1	11	·	·	·	5	5	·	·
Cc1ccc(NC(=O)Cn2nnc(C(=O)NCc3ccccc3)c2N)cc1C	4	-1	0	96	0	11*	-3	-1
CC1(c2cccc(Br)c2)NC(=O)N(CC(=O)N2CCc3ccccc32)C1=O (stereo not given)	-3	0	·	92	-3	-2	·	·
CCn1nc(C)c(NC(=O)CSc2nnc(-c3ccco3)n2C)c1C	5	-1	0	109	11*	7	-2	2
COc1ccc(OCCCC(=O)Nc2ccc(N3CCCCC3)cc2)cc1	-3	-2	-2	95	10	10*	-3	0
CCCCN(C(=O)c1ccc(OC)c([N+](=O)[O-])c1)c1c(N)n(CCC)c(=O)[nH]c1=O	4	0	-1	93	-6	-1	·	·
CCN(CC)C(=O)c1cc2c(=O)oc3ccccc3c2s1	8	5	0	98	6	11*	-5	-3
CC(C)(C)CC(C)(C)NC(=O)/C=C/C(=O)O	2	2	0	106	-6	-3	·	·
CNc1nc(C)nc(N/N=C/c2ccccc2)n1	14	18	0	111	7	11*	-2	-3
SMILES	sPLA2-III inh	AHR act	HIF act	Yeast superoxide	PLC-beta3 inh	PLC-gamma1 inh	PLCg1 ctr	PLCb3 confirm
COC(=O)[C@H]1C[C@@]2(O)CN(S(=O)(=O)c3ccc(C)cc3)C[C@@]2(OC(=O)NC2CCCC2)C[C@H]1C(=O)OC	1	·	·	·	3	9.7*	-9	-4
COc1cccc2sc(NN)nc12	12	33	0	95	-81	-50	·	·
O=c1c(O)cccc2cc(O)c(O)c(O)c12	-9	1	0	87	5	46*	30*	1
O=C(Nc1nnc(-c2ccco2)o1)c1ccc(S(=O)(=O)N2CCCCC2)cc1	1	·	·	·	-3	7	·	·
CCOC(=O)CC1(CCc2ccccc2)Oc2ccccc2N1S(=O)(=O)c1ccc(C)cc1 (stereo not given)	10	·	·	·	5	12*	-2	0
NS(=O)(=O)c1ccc(CCNC(=O)C2CCCCN2S(=O)(=O)c2ccccc2)cc1 (stereo not given)	-2	-1	1	98	4	13*	-6	-2
CCN(c1ccccc1)S(=O)(=O)c1ccc(Cl)c(C(=O)NCC2CCCO2)c1 (stereo not given)	-5	3	0	100	-3	12*	-6	-2
COc1ccc(S(=O)(=O)N2CCOCC2)cc1C(=O)NC1CCCCCC1	8	0	·	116	2	12*	-5	0
NC(=O)CCn1nc(-c2ccc(Cl)cc2)c2ccccc2c1=O	6	-2	-1	101	2	12*	-7	-7
O=C(N/N=C/c1cccnc1)c1ccc(NC(=O)c2cccc(Cl)c2)cc1	0	3	1	106	-5	-2	·	·
O=C(c1ccccc1Cl)N1CCC(Oc2cccnc2)CC1	6	·	·	·	-2	0	·	·
O=C(O)C1(Cc2nc3ccccc3[nH]2)CCCC1	6	0	0	99	0	-1	·	·
C[C@H](NC(=O)OC(C)(C)C)C(=O)NCC1CCC(C(=O)N[C@@H](Cc2ccccc2)C(=O)O)CC1 (stereo not given in full)	5	1	-33	123	-4	3	·	·
CC1Cc2ccccc2N1C(=O)CN1CCN(Cc2ccccc2)CC1 (stereo not given)	7	0	1	107	1	9.8*	-4	-1
C[C@@H]1CN(C(=O)OC(C)(C)C)CCN1c1ccc(N2CCN(Cc3ccccc3)[C@@H](C)C2)c(C#N)c1	7	·	·	·	-68	-77	·	·
CCOC(=O)C1(Cc2cccc(Cl)c2)CCCN(C(=O)c2cc(C)n(C)n2)C1 (stereo not given)	1	1	-1	122	-3	10*	-2	1
Cc1ccccc1NC(=O)O[C@H]1CC[C@@]23CCCN2C(=O)CCC[C@H]3[C@H]1C	4	·	·	·	-2	-3	·	·
CCOc1ccccc1/C=N/Nc1ccccc1[N+](=O)[O-]	3	14	0	114	4	-4	·	·

Screens as filed in PubChem.
